USP17 block: blocks human USP17 ubiquitin-rhodamine cleavage. inhibition, % at 50 µM. 47,000 compounds, 6.5% hits. AID 1645855. A8MUK1. purified USP17, Ub-rhodamine cleavage fluorescence, 3 h
USP10 block: inhibitors of human USP10 deubiquitinase; Q14694; purified USP10, Ub-rhodamine fluorescence, 60 min; inhibition, % at 20 µM; 47,000 compounds, 1.1% hits; AID 1645856
USP8 inh: blocks human USP8 ubiquitin-rhodamine cleavage | purified USP8, Ub-rhodamine cleavage fluorescence, 30 min | inhibition, % at 20 µM | 47,000 compounds, 4.2% hits | AID 1645853
USP28 inh: blocks human USP28 ubiquitin-rhodamine cleavage; Q96RU2; inhibition, % at 25 µM; purified USP28, Ub-rhodamine cleavage fluorescence, 30 min; 47,000 compounds, 3% hits
USP30 block: human USP30 deubiquitinase inhibition; Q70CQ3; purified USP30, Ub-rhodamine cleavage fluorescence; inhibition, % at 25 µM; 47,000 compounds, 5.3% hits
A number is an active result; . = inactive; / = no result given. Hits are enriched below; roughly 13% of the tested compounds scored in any of these assays. No stated cut-off is given here; in the data, active means inhibition above about 30%; inactive means the rest.

SMILES | USP17 block | USP10 block | USP8 inh | USP28 inh | USP30 block
COc1ccc(-c2noc(-c3ccc(N4CCC5(CC4)OCCO5)nn3)n2)cc1 | 45 | . | . | . | .
O=C(COC(=O)c1ccc2ccccc2n1)Nc1ccc(F)cc1 | . | . | . | . | .
COc1ccc(NC(=O)Cn2c(CSc3ccc(C)cc3)nc3ccccc32)cc1 | 54 | . | . | . | .
CCN(C(=O)c1cccc(NC(=O)c2ccccc2)c1)c1ccccc1 | . | . | . | . | .
CN(C1CCCCC1)S(=O)(=O)N1CCCC(C(=O)NCc2ccccc2Cl)C1 (stereo unspecified) | . | . | . | . | .
O=C(Cc1cccc2ccccc12)Nc1nc2ccc(Br)cc2s1 | . | . | . | . | .
CC(C)(C)c1cc(C(=O)NC2CCCC2)nc2ccnn12 | 31 | . | . | . | 31
O=C(Cc1nnc(-c2cnccn2)o1)Nc1ccc(C(F)(F)F)cc1 | . | . | 55 | . | .
O=c1cc(-c2ccc(F)cc2)oc2ccc(F)cc12 | 31 | . | . | . | .
CCN(C(=O)c1cccc(-c2noc(C)n2)c1)c1ccccc1 | . | . | . | / | /
CCCCN1CC(C(=O)Nc2ccc(C(=O)Nc3ccc(Cl)cc3)cc2)CC1=O (stereo unspecified) | . | . | . | . | 64
COc1cccc(NC(=O)C2CC(=O)Nc3nc(SCc4ccccc4)nn32)c1 (stereo unspecified) | . | . | . | . | .
COc1ccc(NC(=O)c2ccc(C)cc2)cc1 | 45 | . | . | . | 31
COc1ccc(C(=O)Nc2ccc3c(c2)OCCCO3)cn1 | . | . | . | 31.7 | .
CN(C)C(=O)N1CCC(c2nnc3ccc(C(=O)NC4CCCC4)cn23)C1 (stereo unspecified) | . | . | . | . | .
CC(C)CCNC(=O)Cn1cc(S(=O)(=O)Cc2ccccc2)c2ccccc21 | . | . | . | . | .
CC1CCN(c2ccc3nnc(CCC(=O)NCc4ccc(CN5CCOCC5)o4)n3n2)CC1 | . | . | . | 31 | .
Cc1nn(-c2cc(N3CCOCC3)ncn2)c(C)c1CCC(=O)Nc1ccc(Cl)cc1 | . | . | . | . | .
O=C(c1ccnn1-c1ccc2ccc(-c3cccnc3)cn12)N1CCCC1 | . | . | . | . | .
O=C(CSc1ccccc1C(=O)O)NCc1ccc2c(c1)OCO2 | . | . | . | . | .
O=C(C1CCC1)N1CCC(c2nc3c(nnn3Cc3c(Cl)cccc3Cl)c(=O)[nH]2)CC1 | . | . | . | . | 36
CC(=O)c1cccc(NC(=O)c2ccc(N3CCCCC3)nn2)c1 | 49 | . | . | . | 57
CS(=O)(=O)c1ccc(NCCCN2CCOCC2)cc1 | . | . | . | . | .
COc1ccccc1C(=O)NCc1nnc(SCC(=O)N2CCc3ccccc32)n1-c1cc(C)ccc1C | . | . | . | . | .
O=C1CCN(c2ncnc3cc(-c4ccc(F)cc4)sc23)CC1 | 31 | . | . | . | .
SMILES | USP17 block | USP10 block | USP8 inh | USP28 inh | USP30 block
Cc1cc(O)c(Oc2cc(C)cc(O)c2O)c(O)c1 | 47 | . | . | 47 | 31
CC(=O)Nc1ccc(C(=O)/C=C2\NCCc3cc4c(cc32)OCCCO4)cc1 | . | . | 44 | . | .
O=c1c2nnn(Cc3ccccc3)c2ncn1Cc1nc(-c2cccc(Cl)c2)no1 | . | . | . | . | 36
CCCN1C=NS(=O)(=O)c2cc(C(=O)Nc3ccc(OC)c(Cl)c3)ccc21 | 51 | . | . | . | .
COc1ccccc1-c1noc(Cn2ccn3nc(-c4ccc(F)cc4)cc3c2=O)n1 | . | . | . | . | .
O=C(Nc1ccccc1)N1CCCn2c(nc3ccccc32)C1 | . | . | . | . | .
COc1ccccc1CNC(=O)Cn1c(=O)[nH]c2c(-c3ccccc3)c[nH]c2c1=O | 44 | . | . | . | .
CCCCCCCCCC(CCCCCCCCCC(=O)O)O[C@H]1O[C@@H](COC(C)=O)[C@H](O)[C@@H](O)[C@H]1OC(=O)CC(=O)O (stereo partly specified) | 42 | 68 | . | 41 | 53
CCN1C(=O)c2ccccc2Sc2ccc(C(=O)NCc3ccc(C)cc3)cc21 | . | . | . | 38 | .
COc1ccc(S(=O)(=O)N(C(=O)c2ccccc2)c2ccc3oc(C)c(C(C)=O)c3c2)cc1 | . | . | . | . | .
CC(=O)c1ccc(NC(=O)Cc2sc(C)nc2-c2ccc(C)cc2)cc1 | . | . | . | 39 | .
CC(=O)c1ccc(NC(=O)C2CC(=O)Nc3nc(SCc4ccccc4)nn32)cc1 (stereo unspecified) | . | 30.4 | . | . | .
CC(=O)N1CCc2cc(CNS(=O)(=O)c3ccccc3)ccc21 | . | . | . | . | .
O=C(Cn1cnc2onc(-c3ccccc3F)c2c1=O)NCCCc1ccccc1 | . | . | . | . | .
CCc1ccccc1NC(=O)N1CCC(c2nc3c(nnn3Cc3ccc(F)cc3)c(=O)[nH]2)CC1 | . | . | . | . | .
Cc1nnc(-c2nnc(NCCC(C)C)c3ccccc23)o1 | . | . | . | . | .
Cn1c(C(=O)NCc2ccc(F)cc2)cc2sc(Cl)cc21 | . | . | . | . | 34
COc1ccc(NC(=O)COc2ccc(C(=O)c3ccccc3)cc2)c(OC)c1 | . | . | . | . | .
N#Cc1cccc(NC(=O)N2CCc3nc4ccccc4n3CC2)c1 | . | . | . | . | 33
CCc1ccc(NC(=O)CSc2[nH]c(=O)c(C(=O)O)cc2C#N)cc1 | 42 | . | 54 | 48 | .
Cc1ccccc1N1CC(c2nnc(NC(=O)CCCc3ccccc3)s2)CC1=O (stereo unspecified) | . | . | . | . | .
Cc1ccc(NC(=O)CN2CCC(c3nnc(C)s3)CC2)c(C)c1 | . | . | . | . | .
O=C(Nc1ccccc1Cc1ccccc1)c1nc2n(n1)-c1ccccc1S(=O)(=O)N2 | . | 45.8 | 59.4 | . | .
O=c1c2cc(Cl)ccc2ncn1Cc1csc(-c2ccccc2)n1 | . | . | . | . | 44
CCCc1nc(SCC(=O)Nc2ccccc2)c2c(=O)n(C)c(=O)n(C)c2n1 | . | . | . | . | 30.7
SMILES | USP17 block | USP10 block | USP8 inh | USP28 inh | USP30 block
CN1CC2CN(C(=O)Nc3cccnc3)CCN2Cc2ccccc21 (stereo unspecified) | . | . | . | . | .
CC(C)(C)OC(=O)N1CSC[C@@H]1C(=O)N1CCC(C(=O)N2CCC[C@H]2C(=O)O)(c2ccccc2)CC1 | . | . | . | . | .
COc1ccc(CCNC(=O)N2C[C@H]3C[C@H]4[C@](C2)(CN(CC(C)C)S4(=O)=O)O3)cc1 | . | . | . | . | .
O=C(Nc1cccc(C(F)(F)F)c1)N1CCCn2c(nc3ccccc32)C1 | 37 | . | . | 32 | 79
COc1cccc(N2CC(C)Cn3c2nc2c3c(=O)n(CC(=O)OCc3ccccc3)c(=O)n2C)c1 (stereo unspecified) | . | . | . | . | 39
Cc1ccc(C2c3c(C)nn(-c4ccccc4)c3Oc3ncn4nc(-c5ccccc5O)nc4c32)cc1 (stereo unspecified) | . | . | 40.6 | . | 34.1

From PubChem
